Screening data deposited in PubChem BioAssay by National Center for Advancing Translational Sciences (NCATS).
Hits are enriched below; roughly 7.8% of the tested compounds scored in any of these assays.
LASV entry inh: qHTS for Inhibitors of binding or entry into cells for Lassa Virus. Potency, µM (doses to about 37.9 µM), actives largely listed as inhibitors. Lassa virus pseudotype entry inhibition, cell reporter. AID 540256, 2011. actives 1.2% (n = 300,000); calls by dose curve; tested in HEK293 cells; further: nearly all actives have a fitted effect of over 50% in size
MARV entry inh: qHTS for inhibitors of binding or entry into cells for Marburg Virus. Marburg virus pseudotyped entry inhibition, cell reporter. Potency, µM (top dose mostly 37.8 µM), hits mostly inhibitors. actives 1.8% (n = 300,000); calls by dose curve; tested in HEK293 cells
Vaccinia mCherry: qHTS for Stage-Specific Inhibitors of Vaccinia Orthopoxvirus: mCherry Reporter Primary qHTS | Vaccinia virus mCherry reporter infection, fluorescence | Potency, µM (series often up to 36.5 µM), actives largely listed as inhibitors | actives 0.63% (n = 310,000); calls by dose curve; tested in A549 cells; further: nearly all actives have a fitted effect of over 35% in size
HCMV antiviral: qHTS Assay for inhibitors of the human cytomegalovirus (HCMV); HFF cells, HCMV-luciferase reporter, 72 h; active compounds read low; activity change, negative = inhibition, % at 57.5 µM; actives 4.5% (n = 410,000); in the data active means activity change below about -60%; inconclusive means no clear call, values can overlap the other calls; inactive means above about -39%
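Human foreskin fibroblasts infected with luciferase-reporter HCMV at MOI 1 PFU/cell, compounds at two doses. Luciferase measured 72 h post infection; normalized to buffer-only basal and Salinomycin (10uM) controls.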
VACV Venus inh: qHTS for Stage-Specific Inhibitors of Vaccinia Orthopoxvirus: Venus Reporter Primary qHTS. Vaccinia virus Venus reporter expression, fluorescence. Potency, µM (top dose mostly 36.5 µM), usual class: inhibitors. actives 0.46% (n = 330,000). AID 720580, 2013; calls by dose curve; tested in A549 cells; further: nearly all actives have a fitted effect of over 30% in size
HCV inhibitor: qHTS Assay for Inhibitors of Hepatitis C Virus (HCV); Huh7.5.1 HCVcc-Cre infection, luciferase reporter, 44 h; Potency, µM (series often up to 41.8 µM), actives largely listed as inhibitors; actives 3.4% (n = 340,000); AID 651820, 2012; active means well fitted inhibition curve with a large enough effect; inconclusive means small, poorly fitted or top-dose-only effect, or another doubt; inactive means no such curve, though single readings can be large or run the other way
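Whole-lifecycle infectious HCVcc-Cre system; cells 1,000/well, compound then virus (~0.5 moi) added 4 h after plating, 44 h culture. Luciferase read 15 sec following 15 min substrate incubation, room temp.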
A number is an active result; 0 = inactive; ? = inconclusive; - = no result given; [ ] = dose if it differs, or a comment.

SMILES	LASV entry inh	MARV entry inh	Vaccinia mCherry	HCMV antiviral	VACV Venus inh	HCV inhibitor
Cc1ccccc1Cn1c2ccccc2c2cnn(CC(=O)NCCCc3ccccc3)c(=O)c21	0	0	0	-81	0	-
COc1ccc(NC(=O)CSCC(=O)N2c3ccccc3CCc3ccccc32)cc1	0	0	0	0	0	0
O=C(Nc1ccc(Oc2ccccc2)cc1)C1CCN(c2c3c(nc4ncnn24)CCC3)CC1	21µM	?	-	-101	-	25µM
CCNC(=O)C1CCCN(Cc2ccc(OCc3ccccc3)cc2)CC1 (stereo not given)	-	-	0	-64	0	-
Cc1ccccc1C(=O)N1CCN(c2ccc(NC(=O)CSc3ccc(Cl)cc3)cc2)CC1	?	11µM	0	-71	?	11µM
O=C(Nc1cccnc1Cl)c1cc2c(s1)-c1ccccc1OC2	-	-	-	0	-	?
Cc1ccc(CNC(=O)CN2CCCN(Cc3ccc(F)cc3)S2(=O)=O)cc1	11µM	-	0	0	0	-
CC(=O)c1sc(N/N=C\c2ccccc2O)nc1C	?	?	5µM	0	0	0
CN(C)C1CCC(CC2CCc3ccccc32)CC1 (stereo not given)	-	-	0	-	0	-
O=C1c2cccc3c(N4CCCCC4)ccc(c23)C(=O)N1c1ccccn1	0	0	-	0	0	0
Cc1ccc(SCC2(O)CCN(C(=O)c3ccc(Cl)cc3)CC2)cc1	0	0	-	0	0	?
CC(Oc1ccc(F)cc1)C(=O)Nc1nc(-c2ccccn2)cs1 (stereo not given)	?	?	?	-90	?	8.9µM
OC(C[n+]1c(Cl)ccc2ccccc21)c1ccccc1 (stereo not given)	-	-	0	-	0	-
CCCN(CCC)CCCNC(=S)Nc1ccc2nc(N3CCN(C)CC3)cc(C)c2c1	-	-	-	0	-	13µM
COc1ccc(NC(=S)N(CCN(C)C)C(C)c2ccco2)cc1 (stereo not given)	?	?	0	-62	0	0
Cc1ccc2c(c1)C(C1(O)C(=O)N(Cc3ccccc3)c3ccccc31)C(=O)N2C (stereo not given)	-	-	-	0	-	-
N#Cc1nc(Cc2cccc3ccccc23)oc1NCCN1CCCCC1	0	0	-	0	-	11µM
CCOC(=O)[C@]12Cc3cc(OC)ccc3[C@H]1N(C1CCCCC1)C(=O)c1ccccc12	-	-	?	-101	?	-
CCOC(=O)c1c(C)oc2nc(C)nc(NCCc3ccc(S(N)(=O)=O)cc3)c12	0	-	0	0	0	-
COc1ccc(-c2n[nH]c(C)c2-c2cnn(-c3ccccc3)c2)c(O)c1C	0	0	-	-77	-	11µM
CN(C)CCCN1c2ccc(O)cc2Sc2ccc(Cl)cc21	-	-	0	0	?	-
COc1cccc2c1Oc1ncccc1N(C(=O)CCC(=O)NC(C)C)C2	0	-	0	0	0	-
O=C1CC(c2ccccc2)CC(O)=C1C=Nc1ccccc1 (stereo not given)	?	0	0	0	0	0
CC1CN(C(=O)c2cccc(COc3ccc(Br)cc3)c2)CC(C)O1 (stereo not given)	?	?	0	-77.7	0	?
CCCCC(=O)N1CCN(c2nc(-c3ccc(F)cc3)cs2)CC1	0	0	0	0	0	?
SMILES	LASV entry inh	MARV entry inh	Vaccinia mCherry	HCMV antiviral	VACV Venus inh	HCV inhibitor
COc1ccc(N2CC3=C(C2=O)C(c2ccc(Br)cc2)NC(=O)N3C)cc1 (stereo not given)	?	0	0	-99	0	-
COc1ccc(N(CC(=O)N/N=C/c2ccc(OC3CSC3)cc2)S(=O)(=O)c2ccccc2)cc1	?	?	0	?	0	?
CC(=O)c1cccc(NC(=O)c2cc3c(s2)-c2c(C)cccc2OC3)c1	-	0	11µM	?	20µM	-
COc1ccc(-c2nc(-n3c(C)c(C(C)=O)c(C(C)=O)c3C)sc2C)cc1OC	0	0	-	0	-	0
Cc1ccc(NC(=O)CSCc2cnn(-c3ccccc3)c2-n2cccc2)c(Cl)c1	0	0	0	0	0	-
Cc1ccc(C)c(N2CCN(c3nc4ccccc4c(=O)n3-c3ccc(Cl)cc3)CC2)c1	0	0	0	0	0	-
Cc1ccc(CN2C3CCCC2CC(NC(=S)NCc2ccccc2)C3)cc1 (stereo not given)	?	?	?	-66.6	0	?
O=S1(=O)CCO[C@H]2CCCC[C@@H]2N1Cc1cccc(F)c1	-	-	0	-	0	-
O=C(Nc1ccccc1F)c1nc(SCc2ccccc2F)ncc1Cl	0	0	0	0	0	-
CCOc1ccc(OCCC(=O)OCC(=O)NCCc2ccc(S(N)(=O)=O)cc2)cc1	-	-	-	-73	-	0
O=C(C[C@@H](c1ccco1)S(=O)(=O)c1ccccc1)c1ccc(F)cc1	-	0	-	-	-	-
Cc1ccc(C(=O)N2CCN(c3ccc(NC(=O)c4ccc5c(c4)OCCO5)cc3)CC2)cc1	?	?	0	0	0	2.8µM
CC(=O)N1CCN(c2ccc(NC(=O)c3ccc4c(c3)OCO4)cc2)CC1	0	0	0	0	0	0
CCCCn1nnnc1C(Nc1ccccc1C(C)=O)C1CC1 (stereo not given)	-	-	-	0	-	-
O=C(Nc1ccccc1C(=O)N1CCCCCC1)c1ccccc1	0	0	0	-64.4	0	0
Cc1cc(C(=O)NC2CCCc3c2cnn3-c2ccc(C)c(C)c2)nc(C)n1 (stereo not given)	0	?	0	0	0	0
O=C(CCl)N(c1ccccc1)C1CCS(=O)(=O)C1 (stereo not given)	?	?	10µM	-103	11µM	22µM
CC(=O)c1cccc(-c2ccnc3c2CC(C(=O)NCCc2ccccc2)O3)c1 (stereo not given)	-	-	?	0	0	-
Oc1ccc(/C=N\Nc2nncc(-c3ccccc3)n2)cc1	-	-	?	-66	0	?
CC1=CC(C)(C)N2C(=O)C3(SCC(=O)N3c3ccc(F)cc3)c3cc(C)cc1c32 (stereo not given)	0	?	-	-67	-	?
Cc1ccc(C2=C(O)c3ccccc3C(=O)C2=O)cc1	-	-	-	0	-	0
COc1ccc(CCNc2oc(Cc3cccc4ccccc34)nc2C#N)cc1OC	?	?	-	0	?	7.9µM
COc1ccc(CCNC(=O)CCCn2c(=O)c3cccn3c3ccc(F)cc32)cc1OC	0	-	0	0	0	-
